Hit rate of the full screen: of about 48,000 compounds, about 13,000 (27%) showed an effect of 50% or more. Some of the results follow.
Tested on: Wolbachia pipientis
Experiment: Anti-Wolbachia Cell-Based Screen
Type: functional
Set-up: scale not given: in the data most compounds retested in dose-response had high values
Settings: 5 µM

SMILES	Percent Effect
CCn1c(C2CCNCC2)nn(CCCc2ccccc2)c1=O	0.4782%
Cc1ccc(N2CCC3(CC2)COCCN(c2nccs2)C3)nn1.O=C(O)C(F)(F)F.O=C(O)C(F)(F)F	108.8%
CCn1c(CN(C)C(=O)c2ccc(N(C)C)nc2)nc2ccccc21	-11.95%
O=C(c1cccnc1)N1CCCC(Cc2nccs2)C1 (configuration not stated)	104.8%
CN(C)CC1CN(CC(=O)N2CCc3ccccc32)CCO1 (configuration not stated)	-2.513%
COc1ccc(OC)c(NC(=O)c2c(C)cn(C)c2CC(=O)O)c1	111%
O=C(NC[C@H]1OC[C@@H](NC2CCCCC2)[C@@H]1O)Nc1ccccc1	2.791%
Cc1cc(C)nc(N2C[C@H]3OC(=O)N(CCc4cccc(Cl)c4)[C@H]3C2)n1	-8.827%
COc1ccc(C(=O)Nc2cccc(C(N)=O)c2)c(OC)n1	132%
CC(C(=O)N1CCC(c2[nH]ncc2-c2ccccc2)CC1)n1cncn1 (configuration not stated)	96.41%
Cc1cc(N2CCN(Cc3ccccc3)CC(O)C2)nc(N)n1 (configuration not stated)	4.027%
CCOc1ncccc1CNc1cc(COC)ncn1	-5.284%
COc1cc(C)ccc1OCC(=O)NS(=O)(=O)c1ccc(Br)s1	133.3%
COc1cc(CNc2cc(-c3ccoc3C)nn2CCO)ccc1F	9.115%
Cc1cnn(CCNCc2nccn2Cc2ccccc2)c1	6.467%
Cc1nsc(N2CCc3sccc3C2)n1	15.05%
NCCc1nc(N(Cc2cncs2)C2CC2)c2ccccc2n1	-5.048%
CC(C)OC(=O)N1CCC(Nc2ncc(Br)cn2)CC1	-1.588%
COc1ccc(OC)c(-c2nc(CN(C)Cc3nncn3C)c(C)o2)c1	0.1711%
Cc1ccccc1C(=O)NC[C@@H]1CCN(C(=O)c2cscn2)C[C@H]1O	3.097%
CC[C@H]1COCCN1C(=O)c1cnc(C(C)C)nc1C	-0.1974%
CNC(=O)N1CCC2(CC1)c1ncc(C)n1CCN2C.O=C(O)C(F)(F)F.O=C(O)C(F)(F)F	93.19%
CCc1ncc(C(=O)N(C)Cc2cc(-c3ccncc3)no2)cn1	-12.94%
O=C(c1ccco1)N1C[C@H]2CCCN(C(=O)c3ccsc3)[C@H]2C1	-8.905%
CC(C)n1cnnc1CN(C)Cc1ccoc1	9.92%
COCC1COCCC12CCN(S(=O)(=O)c1ccccc1)CC2 (configuration not stated)	111.6%

SMILES	Percent Effect
c1ccc(-c2cnc(CNC3CCCN(c4cccnn4)C3)o2)cc1 (configuration not stated)	-8.343%
CC1(C)CCC(CC(=O)O)c2ccccc21 (configuration not stated)	8.259%
CNc1ncc(C(=O)N2CCC3(CC2)Nc2ccccc2NC3=O)cn1	-19.06%
Cn1nc(C(=O)NCc2cccc(Cn3ccnc3)c2)ccc1=O	-21.54%
Cc1ccc(NC(=O)CNC(C)CN2CCCCC2)c(F)c1 (configuration not stated)	7.732%
CC(NC(=O)NCc1ccccn1)c1ccc2c(c1)CCC(=O)N2 (configuration not stated)	101%
C[C@@H]1CN(C2(C(=O)N3CCNCC3)Cc3ccccc3C2)C[C@H](C)O1	0.2637%
OC(CN(Cc1ccccc1)Cc1cscn1)c1cccs1 (configuration not stated)	-27.1%
Cc1ccc(C(=O)NC2CCN(C(=O)Nc3ccncc3)CC2)o1	166.8%
CCc1noc(CNc2ccc(CC(=O)N3CCSCC3)cc2)n1	21.21%
N#CC1(NC(=O)COc2cc(Cl)cc(Cl)c2)CCSC1 (configuration not stated)	-14.75%
FC1(F)CCN(Cc2cccnc2)CC12CCN(c1cnccn1)C2.O=C(O)C(F)(F)F.O=C(O)C(F)(F)F.O=C(O)C(F)(F)F (configuration not stated)	109.7%
COc1cccc(Cc2nnc(SC3CCOC3=O)o2)c1 (configuration not stated)	-7.418%
CN(C1CCN(c2ccccn2)CC1)S(=O)(=O)c1ccc(F)cc1	18.41%
Cc1cs/c(=N\C(=O)c2c3c(nc4onc(C)c24)CCC3)[nH]1	113%
N[C@H]1CC[C@@H](NC(=O)c2ccc3nc(-c4ccc(F)cc4)cn3c2)CC1	-22.5%
COc1ccc(-n2ncc(C(C)NC3CCSCC3)c2C)cc1 (configuration not stated)	-4.294%
Cc1cccc(NCCNc2ccc(C#N)cn2)n1	14.53%
COc1cc(N2CCC3(CCCN3Cc3ccn(C)n3)CC2)ncn1.O=C(O)C(F)(F)F	-11.95%
O=C(O)CCc1cc2n(n1)CCCN(C(=O)c1ccc(F)cc1F)C2	-66.14%
CCn1c(C)cc(C(=O)N2CCCC(n3nc(C)nc3C)C2)c1C (configuration not stated)	-3.865%
CCOC(C)c1noc(CN2CCCNCC2)n1 (configuration not stated)	2.297%
Cn1nc(COc2cccnc2)c2c1CCN(c1ncccn1)C2	87.22%
Cc1cc(Nc2ccccn2)nc(C2CCCN(CCO)C2)n1.O=CO (configuration not stated)	136%
CC1CCN(CCNC(=O)Nc2ccc(F)cc2Cl)CC1	1.976%
CN(CC(=O)Nc1nc2c(s1)CCCCCC2)C(=O)c1ccco1	-14.29%

SMILES	Percent Effect
CC(C)c1nc(CC(=O)N(C)Cc2ccc3c(c2)OCO3)cs1	-4.138%
Cc1cnc(CN2CCCC2c2noc(C)n2)cn1 (configuration not stated)	-5.918%
O=C(c1cnccn1)N1CCCC(Cn2cc(C3CCCC3)nn2)C1 (configuration not stated)	-14.19%
CCOC1CCCN(C(=O)Nc2cnn(CC(F)F)c2)C1 (configuration not stated)	6.944%
CN1CCN(Cc2cn3c(n2)CN(C(=O)c2cccn2C)CC3)CC1.O=C(O)C(F)(F)F.O=C(O)C(F)(F)F	2.395%
Cc1cc(Nc2ccc3c(c2)CC(=O)N3)nc(C2CC2)n1	-4.534%
CC(COc1ccccc1F)NC(=O)N[C@@H]1C=C[C@H](CO)C1 (some centres not stated)	-7.056%
O=C(NCCCN1CCOCC1)c1ccc(-c2ccccc2)[nH]c1=O	-4.893%
Cn1c(N)nnc1SCc1cc(Br)ccc1Cl	-1.725%
CCCc1nc(C(=O)N2CCN(C(=O)c3ccc(OC)cc3)CC2)cs1	10.06%
Cc1noc(C(C)C)c1C(=O)NCCN1CCOCC1	72.1%
CC1(C)CN(Cc2cc(C3CCCCC3)no2)CC[C@]1(C)O	3.04%
CNc1cc(C)nc(NCc2cc(C)cc3c(C)c(C)[nH]c23)n1	13.77%
O=C(CCNc1ncccn1)N1CCCC(n2ccnc2)C1 (configuration not stated)	-7.544%
O=C(NC1CCS(=O)(=O)C1)c1ccc(-c2ccc(F)cc2)s1 (configuration not stated)	1.727%
FC(F)(F)Cn1ccnc1CN1CCOC(Cn2cccn2)C1 (configuration not stated)	-0.9498%
Cc1cccc(CN2CCC3(CC2)NC(=O)CC3c2ccccc2)n1.O=C(O)C(F)(F)F (configuration not stated)	109.2%
CNC(=O)NC(=O)CSC(C)c1ccccc1F (configuration not stated)	-20.44%
CCN(C(c1cccnc1)c1ccc2c(c1)CCC2)S(C)(=O)=O (configuration not stated)	-0.855%
CN(C)CCN1C[C@@H]2CN(S(=O)(=O)c3cccs3)C[C@@H]2C1=O.O=C(O)C(F)(F)F	-17.1%
CNC(=O)CN(C)Cc1ccc(F)cc1Cl	-1.762%
CCn1ccnc1CN1CCN(CC(=O)NC(=O)NC2CC2)CC1	-16.24%
Cc1ccc2c(n1)N(CCn1cccn1)CCN(C(=O)NC1CC1)C2.O=C(O)C(F)(F)F	12.45%
O=C(c1ccc(=O)[nH]c1)N1CCc2c(nc(-c3cccnc3)[nH]c2=O)C1	3.404%
Cc1noc(CNC(=O)NCCOc2ccc(Cl)cc2)n1	-1.273%
COCc1nc(C(=O)NS(=O)(=O)c2ccc(C)cc2C)cs1	-13.89%

SMILES	Percent Effect
CCC1=N[C@@]2(CC[C@@H]3CN(Cc4ccc(C)cc4)C[C@@H]32)C(=O)N1C.O=C(O)C(F)(F)F	81.5%
CCc1nnc2n1CCN(Cc1nc(-c3ccoc3)no1)C2	-0.9507%
CC(C)NC(=O)NCc1ccnc(N(C)C)n1	-10.55%
Cc1oc(-c2ccsc2)nc1CC(=O)NCCS(C)(=O)=O	-2.536%
CO[C@H]1CN(Cc2cc(Cn3cncn3)c(C)cc2C)CC[C@H]1N	13.4%
CC(Nc1ccc(CCN2CCCCC2)cc1)C(=O)N(C)CCC#N (configuration not stated)	-7.662%
CC(C)CN(c1cn[nH]c1)S(=O)(=O)c1cccc(C#N)c1	-11.66%
O=C(c1ccc[nH]1)N1CCc2nnc(Cn3cccn3)n2CC1	121.3%
Cc1cc(C2CCCN(CCCS(C)(=O)=O)C2)n[nH]1 (configuration not stated)	81.87%
COCCCNc1nc(CNC(C)=O)cc(-c2ccco2)n1	96.87%
CNC(=O)NC(=O)CN1CCC(c2cccc(F)c2)C1 (configuration not stated)	-6.233%
COCC(=O)N1CCCC(c2cc(C(F)F)n3ncnc3n2)C1.Cl (configuration not stated)	109.8%
CCN(CC)c1ccc(NC(=O)NCC2CCOC2)cn1 (configuration not stated)	10.55%
CC(C)c1noc(C(C)N2CCN(CCc3ccncc3)CC2)n1 (configuration not stated)	-3.07%
COc1ccc(C(=O)Nc2ccccc2-c2ccc(=O)n(C)n2)cc1	17.03%
C[C@@H]1C[C@@H]2CCN(C(=O)c3cnccn3)C[C@H]2O1	-10.48%
CNc1cncc(C2CCCN2C(=O)Cn2ccnc2C)n1 (configuration not stated)	100.6%
CC(C)=CCN(C)C1CCCN(Cc2noc(C)n2)C1 (configuration not stated)	0.8027%
CCn1c(C2CCCNC2)nn(CCn2cncn2)c1=O (configuration not stated)	98.85%
O=C(c1nccc2ccccc12)N(Cc1ccco1)CC1CCCO1 (configuration not stated)	5.16%
CCN1CCN(C2CCN(Cc3nnc(C(C)C)o3)CC2)C1=O	147.9%
COc1ccccc1Oc1ncccc1CNC(=O)C(O)C(F)(F)F (configuration not stated)	-1.797%
Cc1csc2c(C3CCCN(C(=O)CCn4cncn4)C3)nc(C)n12 (configuration not stated)	98.48%
Cn1cc(CN2CCC(F)(F)C3(CCN(c4cccc(F)c4)C3)C2)cn1 (configuration not stated)	120.4%

— ChEMBL document CHEMBL3988442, “University of Dundee, Small-Polar-MMV Screening Library” (2021)
